# Measured values from the supplement of paper PMC4466140.
# Key:
# Assay in all cases: SPOT peptide array binding signal intensity (averaged, normalized) (arbitrary units (background-subtracted, floor 0; scale differs between SH3 domains)); higher = stronger binding of the SH3 domain to the peptide
# SpBzz1-D2 = biological target: SpBzz1-D2
# Summary of the method: (§1)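 GST-SH3 fusions from four yeast species, purified on glutathione Sepharose, were incubated at 10 μg/ml overnight at 4°C on membranes of synthetic 15-mer peptides in which cysteines were replaced with serines. Binding signal is the normalized, background-subtracted spot intensity averaged over replicates, in domain-specific arbitrary units.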
# SpCyk3 = biological target: SpCyk3
# Summary of the method: as §1
# SpHof1 = biological target: SpHof1
# Summary of the method: as §1
# SpHof1-2 = biological target: SpHof1-2
# Summary of the method: as §1
# SpHof1-3 = biological target: SpHof1-3
# Summary of the method: as §1
# SpHse1 = biological target: SpHse1
# Summary of the method: as §1
# SpLsb1 = biological target: SpLsb1
# Summary of the method: as §1
# SpLsb4 = biological target: SpLsb4
# Summary of the method: as §1
# SpMyo1 = biological target: SpMyo1
# Summary of the method: as §1
# SpNbp2 = biological target: SpNbp2
# Summary of the method: as §1
# SpPex13 = biological target: SpPex13
# Summary of the method: as §1
# SpRvs167 = biological target: SpRvs167
# Summary of the method: as §1
# SpSla1-D1-D2 = biological target: SpSla1-D1-D2
# Summary of the method: as §1
# SpSla1-D3 = biological target: SpSla1-D3
# Summary of the method: as §1
# AgAbp1 = biological target: AgAbp1
# Summary of the method: as §1
# AgBbc1 = biological target: AgBbc1
# Summary of the method: as §1
# AgBem1-D1 = biological target: AgBem1-D1
# Summary of the method: as §1
# AgBzz1-D1 = biological target: AgBzz1-D1
# Summary of the method: as §1
# AgBzz1-D2 = biological target: AgBzz1-D2
# Summary of the method: as §1
# AgCyk3 = biological target: AgCyk3
# Summary of the method: as §1
# AgFus1 = biological target: AgFus1
# Summary of the method: as §1
# AgHof1 = biological target: AgHof1
# Summary of the method: as §1
# AgHse1 = biological target: AgHse1
# Summary of the method: as §1
# AgLsb1 = biological target: AgLsb1
# Summary of the method: as §1
# AgLsb4 = biological target: AgLsb4
# Summary of the method: as §1
# AgMyo5 = biological target: AgMyo5
# Summary of the method: as §1
# AgNbp2 = biological target: AgNbp2
# Summary of the method: as §1
# AgRvs167 = biological target: AgRvs167
# Summary of the method: as §1
# AgSho1 = biological target: AgSho1
# Summary of the method: as §1
# AgSla1-D1-D2 = biological target: AgSla1-D1-D2
# Summary of the method: as §1
# AgSla1-D3 = biological target: AgSla1-D3
# Summary of the method: as §1
# CaAbp1-D1 = biological target: CaAbp1-D1
# Summary of the method: as §1
# CaAbp1-D2 = biological target: CaAbp1-D2
# Summary of the method: as §1
# CaBbc1 = biological target: CaBbc1
# Summary of the method: as §1
# CaBem1-D1 = biological target: CaBem1-D1
# Summary of the method: as §1
# CaBzz1-D1 = biological target: CaBzz1-D1
# Summary of the method: as §1
# CaBzz1-D2 = biological target: CaBzz1-D2
# Summary of the method: as §1
# CaCyk3 = biological target: CaCyk3
# Summary of the method: as §1
# CaFus1 = biological target: CaFus1
# Summary of the method: as §1
# CaHof1 = biological target: CaHof1
# Summary of the method: as §1
# CaHse1 = biological target: CaHse1
# Summary of the method: as §1
# CaLsb1 = biological target: CaLsb1
# Summary of the method: as §1
# CaLsb4 = biological target: CaLsb4
# Summary of the method: as §1
# CaMyo5 = biological target: CaMyo5
# Summary of the method: as §1
# CaNbp2 = biological target: CaNbp2
# Summary of the method: as §1
# CaRvs167 = biological target: CaRvs167
# Summary of the method: as §1
# CaRvs167-3 = biological target: CaRvs167-3
# Summary of the method: as §1
# CaSho1 = biological target: CaSho1
# Summary of the method: as §1
# CaSla1-D1-D2 = biological target: CaSla1-D1-D2
# Summary of the method: as §1
# CaSla1-D3 = biological target: CaSla1-D3
# Summary of the method: as §1
# ScAbp1 = biological target: ScAbp1
# Summary of the method: as §1
# ScBbc1 = biological target: ScBbc1
# Summary of the method: as §1
# ScBem1-D1 = biological target: ScBem1-D1
# Summary of the method: as §1
# ScBzz1-D1 = biological target: ScBzz1-D1
# Summary of the method: as §1
# ScBzz1-D2 = biological target: ScBzz1-D2
# Summary of the method: as §1
# ScCyk3 = biological target: ScCyk3
# Summary of the method: as §1
# ScFus1 = biological target: ScFus1
# Summary of the method: as §1
# ScHof1 = biological target: ScHof1
# Summary of the method: as §1
# ScHse1 = biological target: ScHse1
# Summary of the method: as §1
# ScLsb1 = biological target: ScLsb1
# Summary of the method: as §1
# ScLsb2 = biological target: ScLsb2
# Summary of the method: as §1
# ScLsb3 = biological target: ScLsb3
# Summary of the method: as §1
# ScLsb4 = biological target: ScLsb4
# Summary of the method: as §1
# ScMyo3 = biological target: ScMyo3
# Summary of the method: as §1
# ScMyo5 = biological target: ScMyo5
# Summary of the method: as §1
# ScNbp2 = biological target: ScNbp2
# Summary of the method: as §1
# ScPex13 = biological target: ScPex13
# Summary of the method: as §1
# ScRvs167 = biological target: ScRvs167
# Summary of the method: as §1
# ScSho1 = biological target: ScSho1
# Summary of the method: as §1
# ScSla1-D1-D2 = biological target: ScSla1-D1-D2
# Summary of the method: as §1
# ScSla1-D3 = biological target: ScSla1-D3
# Summary of the method: as §1
# SpAbp1-D1 = biological target: SpAbp1-D1
# Summary of the method: as §1
# SpBbc1 = biological target: SpBbc1
# Summary of the method: as §1
# SpBzz1-D1 = biological target: SpBzz1-D1
# Summary of the method: as §1
binder,measurement,setting,value
MKRSRPSRSIPYTTP,SPOT peptide array binding signal intensity,SpBzz1-D2,1.5
same,SPOT peptide array binding signal intensity,SpCyk3,14
same,SPOT peptide array binding signal intensity,SpHof1,50.2
same,SPOT peptide array binding signal intensity,SpHof1-2,30
same,SPOT peptide array binding signal intensity,SpHof1-3,244
same,SPOT peptide array binding signal intensity,SpHse1,177
same,SPOT peptide array binding signal intensity,SpLsb1,4.5
same,SPOT peptide array binding signal intensity,SpLsb4,580
same,SPOT peptide array binding signal intensity,SpMyo1,82.5
same,SPOT peptide array binding signal intensity,SpNbp2,224
same,SPOT peptide array binding signal intensity,SpPex13,16
same,SPOT peptide array binding signal intensity,SpRvs167,10.8
same,SPOT peptide array binding signal intensity,SpSla1-D1-D2,≤ 0
same,SPOT peptide array binding signal intensity,SpSla1-D3,7
ALFRLSFFFPLDPAY,SPOT peptide array binding signal intensity,AgAbp1,90.5
same,SPOT peptide array binding signal intensity,AgBbc1,59.5
same,SPOT peptide array binding signal intensity,AgBem1-D1,487
same,SPOT peptide array binding signal intensity,AgBzz1-D1,204
same,SPOT peptide array binding signal intensity,AgBzz1-D2,161
same,SPOT peptide array binding signal intensity,AgCyk3,40.5
same,SPOT peptide array binding signal intensity,AgFus1,3740
same,SPOT peptide array binding signal intensity,AgHof1,184
same,SPOT peptide array binding signal intensity,AgHse1,2470
same,SPOT peptide array binding signal intensity,AgLsb1,66
same,SPOT peptide array binding signal intensity,AgLsb4,1960
same,SPOT peptide array binding signal intensity,AgMyo5,6.5
same,SPOT peptide array binding signal intensity,AgNbp2,796
same,SPOT peptide array binding signal intensity,AgRvs167,40.7
same,SPOT peptide array binding signal intensity,AgSho1,2320
same,SPOT peptide array binding signal intensity,AgSla1-D1-D2,150
same,SPOT peptide array binding signal intensity,AgSla1-D3,25.5
same,SPOT peptide array binding signal intensity,CaAbp1-D1,494
same,SPOT peptide array binding signal intensity,CaAbp1-D2,621
same,SPOT peptide array binding signal intensity,CaBbc1,162
same,SPOT peptide array binding signal intensity,CaBem1-D1,141
same,SPOT peptide array binding signal intensity,CaBzz1-D1,574
same,SPOT peptide array binding signal intensity,CaBzz1-D2,416
same,SPOT peptide array binding signal intensity,CaCyk3,68
same,SPOT peptide array binding signal intensity,CaFus1,4730
same,SPOT peptide array binding signal intensity,CaHof1,10
same,SPOT peptide array binding signal intensity,CaHse1,985
same,SPOT peptide array binding signal intensity,CaLsb1,79.5
same,SPOT peptide array binding signal intensity,CaLsb4,278
same,SPOT peptide array binding signal intensity,CaMyo5,156
same,SPOT peptide array binding signal intensity,CaNbp2,1460
same,SPOT peptide array binding signal intensity,CaRvs167,578
same,SPOT peptide array binding signal intensity,CaRvs167-3,964
same,SPOT peptide array binding signal intensity,CaSho1,2260
same,SPOT peptide array binding signal intensity,CaSla1-D1-D2,131
same,SPOT peptide array binding signal intensity,CaSla1-D3,848
same,SPOT peptide array binding signal intensity,ScAbp1,81.5
same,SPOT peptide array binding signal intensity,ScBbc1,9.5
same,SPOT peptide array binding signal intensity,ScBem1-D1,110
same,SPOT peptide array binding signal intensity,ScBzz1-D1,218
same,SPOT peptide array binding signal intensity,ScBzz1-D2,531
same,SPOT peptide array binding signal intensity,ScCyk3,246
same,SPOT peptide array binding signal intensity,ScFus1,3920
same,SPOT peptide array binding signal intensity,ScHof1,2.5
same,SPOT peptide array binding signal intensity,ScHse1,4160
same,SPOT peptide array binding signal intensity,ScLsb1,70.2
same,SPOT peptide array binding signal intensity,ScLsb2,24
same,SPOT peptide array binding signal intensity,ScLsb3,674
same,SPOT peptide array binding signal intensity,ScLsb4,104
same,SPOT peptide array binding signal intensity,ScMyo3,35
same,SPOT peptide array binding signal intensity,ScMyo5,62.8
same,SPOT peptide array binding signal intensity,ScNbp2,802
same,SPOT peptide array binding signal intensity,ScPex13,116
same,SPOT peptide array binding signal intensity,ScRvs167,91.7
same,SPOT peptide array binding signal intensity,ScSho1,2780
same,SPOT peptide array binding signal intensity,ScSla1-D1-D2,120
same,SPOT peptide array binding signal intensity,ScSla1-D3,426
same,SPOT peptide array binding signal intensity,SpAbp1-D1,303
same,SPOT peptide array binding signal intensity,SpBbc1,57.2
same,SPOT peptide array binding signal intensity,SpBzz1-D1,838
same,SPOT peptide array binding signal intensity,SpBzz1-D2,6.5
same,SPOT peptide array binding signal intensity,SpCyk3,55
same,SPOT peptide array binding signal intensity,SpHof1,844
same,SPOT peptide array binding signal intensity,SpHof1-2,230
same,SPOT peptide array binding signal intensity,SpHof1-3,1850
same,SPOT peptide array binding signal intensity,SpHse1,2380
same,SPOT peptide array binding signal intensity,SpLsb1,15.5
same,SPOT peptide array binding signal intensity,SpLsb4,463
same,SPOT peptide array binding signal intensity,SpMyo1,91
same,SPOT peptide array binding signal intensity,SpNbp2,2350
same,SPOT peptide array binding signal intensity,SpPex13,565
same,SPOT peptide array binding signal intensity,SpRvs167,131
same,SPOT peptide array binding signal intensity,SpSla1-D1-D2,8
same,SPOT peptide array binding signal intensity,SpSla1-D3,192
